Data from the supplement of paper PMC6555819.

Tests used:
Experiment in all cases: PBM binding z-score (relative to random genomic background probes); higher = stronger binding; sequences stand for … in GC…GCGATTGACAGCGTAGAATGAAGG
[1] = test system: FXR:RXRa (NR concentration 270 nM, RXRa partner concentration 90 nM)
Method in brief: (§1)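 On custom Agilent 4×180K arrays, double-stranded probes with 34-nt variable regions carried direct-repeat seeds, single-nucleotide variants, half-site ablations or random human genomic background. Ligand-free nuclear receptor dimers were applied for 1 h, and binding was read with antibodies against each partner (one per run). Binding z-scores come from regression-normalized fluorescence, with the random background probes as reference.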

[2] = test system: LXRa:RXRa (NR concentration 270 nM, RXRa partner concentration 90 nM)
Method in brief: as §1

[3] = test system: LXRa homodimer (NR concentration 270 nM)
Method in brief: as §1

[4] = test system: LXRb:RXRa (NR concentration 270 nM, RXRa partner concentration 90 nM)
Method in brief: as §1

[5] = test system: LXRb homodimer (NR concentration 270 nM)
Method in brief: as §1

[6] = test system: PPARa:RXRa (NR concentration 270 nM, RXRa partner concentration 90 nM)
Method in brief: as §1

[7] = test system: PPARg:RXRa (NR concentration 180 nM, RXRa partner concentration 90 nM)
Method in brief: as §1

[8] = test system: PPARg:RXRa 270nM:90nM, anti-RXR (NR concentration 270 nM, RXRa partner concentration 90 nM)
Method in brief: as §1

[9] = test system: PPARg:RXRa 30nM:10nM, anti-RXR (NR concentration 30 nM, RXRa partner concentration 10 nM)
Method in brief: as §1

[10] = test system: PPARg:RXRa 90nM:30nM, anti-RXR (NR concentration 90 nM, RXRa partner concentration 30 nM)
Method in brief: as §1

Sequence | PBM binding z-score [1] | PBM binding z-score [2] | PBM binding z-score [3] | PBM binding z-score [4] | PBM binding z-score [5] | PBM binding z-score [6] | PBM binding z-score [7] | PBM binding z-score [8] | PBM binding z-score [9] | PBM binding z-score [10]
CACACTAGGTCACGAAAGGTCAAAGTCGAATGAC | 7.55 | 8.25 | 9.12 | 7.76 | 3.53 | 6.67 | 9.73 | 8.2 | 6.53 | 8.24
ACTAGCAGGCCAAGTTGGGGTCACTCAAACAAAG | 3.18 | 3.16 | 0.123 | 4.07 | -0.00108 | 4.63 | 1.63 | 2.88 | 0.385 | 1.96
AGAACGAGGGCACGCTGAGTTGTTAGCAGAGTAG | 0.878 | 0.882 | -0.742 | 0.17 | -1.13 | 2.18 | 1.94 | 1.79 | 0.32 | 1.16
ACTCGGAGGACAAAGGTCAGAGCTACGCCAGTGA | 4.09 | 4.15 | 1.61 | 3.4 | 0.202 | 4.93 | 7.6 | 7.06 | 5.63 | 7.83
CCTACTGGGCGATCAGGTCATTGATATCAACGTT | 0.953 | 0.548 | 0.541 | 0.798 | -0.539 | 1.44 | 0.524 | 1.26 | 0.0672 | 0.741
TTACCAAGGTGAAGGTCGCTGATCCCTCTGTAGA | 1.1 | 0.984 | -0.243 | 0.689 | -1.18 | 2.43 | 2.63 | 4.12 | 1.98 | 3.68
CGAACTAGATCAAGGACAGTGAATCTCCGCACGC | -0.0387 | -0.559 | -0.0881 | -0.756 | -0.00382 | -0.388 | 0.599 | -0.0723 | -0.423 | -0.36
GCTGCTAGGTCAGGTAGGTCAGCTAACGGGTACG | 2.1 | 1.72 | 0.0186 | 1.43 | -0.161 | 2.41 | 1.45 | 2.19 | -0.0602 | 1
AATAGAGGGTCATCGTAGGCCAGAGTACGCACAG | 6.8 | 6.19 | 1.56 | 3.89 | 0.604 | 5.5 | 5.46 | 5.11 | 2.13 | 3.89
ACTCGGAGGACCAAGGTCAGAGCTACGCCAGTGA | 1.21 | 0.987 | -0.312 | 0.779 | -0.603 | 1.79 | 0.947 | 1.31 | 0.277 | 0.773
ATATGTGGGTTAAGGGTCATTCAGGTTGGTTCGC | 5.26 | 4.74 | 3.07 | 4.91 | 2.59 | 6.53 | 11.6 | 9.82 | 10.4 | 11.3
CCTAGCAGGCGAATCTGGGTCACTCAAGGCTTGA | 0.211 | 0.262 | -0.449 | 0.236 | -0.934 | 3.11 | 2.47 | 2.62 | -0.139 | 1.64
GGAACGAGGGCAAAGTTGATACCATCTGTCGACG | 1.54 | 1.06 | 0.172 | 1.17 | -0.157 | 4.04 | 6.72 | 6.85 | 6.52 | 7.6
TCGAGTAGGATACCAATGGGGCATTCAGCTTTCT | -0.594 | -0.525 | -0.966 | -0.394 | -0.758 | -0.335 | -0.0828 | -0.0523 | 0.785 | 0.306
TCTTGTAGATCACGCAGGTTAAGAAAGCCTGAGT | 0.613 | 0.539 | -0.162 | 0.551 | -0.17 | 1.09 | -0.0924 | 1.37 | 2.72 | 1.89
TCATAAAGGTAAATGCTAGGTGAAAGTCCGATCT | 1.41 | 1.31 | 0.158 | 0.935 | -0.29 | 1.55 | 0.57 | 2.52 | 4.21 | 3.45
TGTCAAAGTTCAAAGGTAAAGTAAGTATCCACAC | 7.42 | 6.49 | 3.99 | 4.8 | 1.68 | 5.87 | 8.7 | 7.81 | 5.23 | 7.51
GCAGACAAGTGAAACGCAGGTAACTCAGGGTGGC | -0.375 | -0.79 | -0.665 | -0.901 | -1.26 | -0.28 | 0.44 | -0.661 | -0.558 | -0.468
TCGAGTAGGTTTGGGGCATTCAGAATGGCGTCGA | -0.5 | -0.529 | -0.289 | 0.316 | -0.295 | 0.0771 | -0.558 | 0.475 | 0.701 | 0.598

Sequence | PBM binding z-score [1] | PBM binding z-score [2] | PBM binding z-score [3] | PBM binding z-score [4] | PBM binding z-score [5] | PBM binding z-score [6] | PBM binding z-score [7] | PBM binding z-score [8] | PBM binding z-score [9] | PBM binding z-score [10]
TAGCCGAGGTCATGGGCCAGTATACCACGCGAAC | 7.63 | 5.96 | 0.925 | 4.99 | 0.79 | 6.28 | 7.45 | 7.21 | 3.43 | 5.67
GCTCGGAAGACAAGGTCAGAGCTTTGTCCGTAGA | 1.01 | 1.26 | -0.528 | 0.906 | -1.34 | 1.97 | 0.0442 | 0.519 | -0.417 | 0.239
GTACGAAGGTGAATAGGTCGTTGATGAGTAGGCG | 0.531 | 0.661 | -0.364 | 0.505 | -0.557 | 2.15 | 1.38 | 1.87 | 0.421 | 1.22
CGAAGTAGGTCAGAACAGGACAGTGAAGGATGAT | 1.72 | 1.2 | -0.0962 | 0.449 | 0.019 | 3.32 | 5.69 | 4.81 | 2.22 | 4.14
CCGACTGGGGCAAGTTTACCATAACGCACAGCCA | -0.129 | 0.0135 | 0.16 | 0.0377 | -0.603 | 0.536 | 0.987 | 0.774 | -0.288 | 0.451
CCATACGGGTCACTGACAGGTTATAGCATTTGGA | 4.49 | 4.04 | 0.394 | 3.31 | 0.0673 | 4.83 | 3.92 | 3.76 | 1.43 | 2.41
TCATATAGGTAAACCGGTGAAAGTCCGTAAGTTA | 0.407 | 0.533 | 0.147 | 0.517 | -0.352 | 1.68 | 1.17 | 2.72 | 3.49 | 2.97
GGAACGAGGGCAAAGTCGATAGCATCTGTCGACG | 0.356 | 0.379 | -0.902 | -0.096 | -0.476 | 1.74 | 1.97 | 2.58 | 0.954 | 2.36
TGCATGAGGTTATAAGATCAGGGAACGTTGCAAA | 1.67 | 1.59 | -0.113 | 0.956 | 0.14 | 2.37 | 0.778 | 1.2 | 0.448 | 0.789
AGAATGACGTTACCAAAGATCAGGGAAACGCTTG | -0.187 | -0.0658 | -0.236 | -0.336 | -0.144 | -0.289 | 0.77 | 0.125 | 0.189 | 0.17
ATCTCTAGGTAACAAGTGCAGTGAAAGAGAGGAC | 0.0619 | 0.181 | -0.0829 | -0.182 | 0.699 | 0.43 | 1.07 | 1.38 | 0.591 | 1.05
TTACCATGGTGAGCTGAGGTCGTTGATCCAACTC | 0.322 | 0.0093 | -0.568 | 0.111 | -1.05 | 0.702 | -0.38 | -0.0543 | -0.214 | -0.294
CCTACCAGGCCAATCTGGGTCACTCAAGGCTTGA | 1.15 | 1.52 | 0.0755 | 1.01 | -0.051 | 2.92 | 2.3 | 2.4 | -0.0148 | 1.57
TGAATGAGGTTATAAGAACAGGGAACGTTGCAAA | 1.63 | 1.18 | -0.262 | 1.03 | 0.118 | 2.32 | 1.33 | 1.6 | 0.909 | 1.08
TTACCAAGGTGTAAGGTCGTTGATGCACGCCTTG | 0.533 | 0.628 | -0.156 | 0.478 | -0.764 | 2.06 | 2.4 | 4.03 | 1.99 | 3.46
TGTCAAAGTTCAAAGTTAACGTAAGTATCCACAC | 6.94 | 6.38 | 5.46 | 4.6 | 2.99 | 5.59 | 8.27 | 7.38 | 5.04 | 7.29
TCTAGGTGGTCACGGAGGTCACACACGACGGGTA | 3.81 | 3.68 | 2.06 | 3.28 | 0.0895 | 4.01 | 3.58 | 4.2 | 3.06 | 3.96
GCTGCTAGGTCAACTGATGATCAGCTAAAGCTCG | 3.88 | 2.96 | -0.334 | 2.02 | 0.0909 | 3.68 | 2.88 | 3.19 | 0.694 | 2.07
TCTTGTAGATCCAGCAGGTTAAGAAAGCCTGAGT | 0.108 | 0.186 | -0.293 | 0.284 | -0.208 | 0.342 | -0.483 | 1.03 | 2.62 | 1.84
